Data taken from PubChem BioAssay (Tox21).
Records with an inconclusive call do not appear. Entries that show only a call come without a potency. Active and inactive are the calls of the source. The call rests on the fitted dose curve.

Test: qHTS assay for small molecule agonists of the p53 signaling pathway (AID 651631); further: nearly all actives have a fitted effect of over 15% in size
Details: HCT-116 p53RE-bla reporter, beta-lactamase FRET ratio, 16 h; series mostly up to 73.3 µM
Description: U.S. Tox21 Program National Center for Advancing Translational Sciences [NCATS] NIH Chemical Genomics Center [NCGC] U.S. Environmental Protection Agency [EPA] National Institutes of Environmental Health Sciences [NIEHS] National Toxicology Program [NTP] U.S. Food and Drug Administration [FDA] Tox21 Assay Overview: p53, a tumor suppressor protein, is activated following cellular insult, including DNA damage and other cellular stresses. The activation of p53 regulates cell fate by inducing DNA repair, cell cycle arrest, apoptosis, or cellular senescence. The activation of p53, therefore, is a good indicator of DNA damage and other cellular stresses. The CellSensor p53RE-bla HCT-116 cell line (Invitrogen) contains a stably integrated beta-lactamase reporter gene under control of the p53 response elements. The activation of the reporter gene under culture conditions can be detected by fluorescence intensity. This cell line was used to screen the Tox21 compound library in a 1536-well plate format and to identify agonists that activate the p53 signaling pathway.
Tox21 Assay Protocol Summary: The p53RE-bla cells were dispensed at 4,000 cells/5 ul/well in 1536-well black wall/clear bottom plates using a Multidrop dispenser. After the assay plates were incubated at a 37 C/5% CO2 incubator for 5 hours, 23 nL of compounds dissolved in DMSO, positive controls or DMSO only was transferred to the assay plate by a pin tool. The plates were incubated at 37 C for 16 hours. After 1 uL of LiveBLAzerTM B/G FRET substrate was added using a Flying Reagent Dispenser, the plates were incubated at room temperature for 2 hours, and fluorescence intensity was measured by an Envision plate reader.
Potency means the concentration at half of the fitted maximal effect.

| Structure (SMILES) | Potency |
| --- | --- |
| CC1=C(C(=O)Nc2ccccc2)S(=O)(=O)CCO1 | 19.3 µM (active) |
| CC(C)(C)C(=O)C(Oc1ccc(Cl)cc1)n1cncn1 (stereo not given) | inactive |
| COC(=O)c1c(C(F)F)nc(C(F)(F)F)c(C2=NCCS2)c1CC(C)C | inactive |
| O=[N+]([O-])c1ccc2c3c(cccc13)CC2 | inactive |
| ClC(Br)Br | inactive |
| CC(=O)CC(c1ccc(Cl)cc1)c1c(O)c2ccccc2oc1=O (stereo not given) | inactive |
| CS(=O)(=O)c1cc(C(F)(F)F)ccc1C(=O)c1cnoc1C1CC1 | inactive |
| O=C(Oc1ccc(Br)cc1)N1CCN2CCC1CC2 | inactive |
| C[N+](=O)[O-] | inactive |
| ClC(Cl)(Cl)C(Cl)(Cl)Cl | inactive |
| C=CC1CC=CCC1 (stereo not given) | inactive |
| CC(Cl)(Cl)[N+](=O)[O-] | inactive |
| N#CCNCC#N | inactive |
| CC(CC(C#N)(c1ccccc1)c1ccccc1)N(C)C (stereo not given) | inactive |
| O=[N+]([O-])c1cccc2cccnc12 | inactive |
| CCS(=O)(=O)CCSP(=O)(OC)OC | inactive |
| Cc1ncc(CNC(=O)N(CCCl)N=O)c(N)n1 | inactive |
| O=S(=O)(O)C(F)(F)C(F)(F)C(F)(F)C(F)(F)C(F)(F)C(F)(F)F | inactive |
| CN1CCC(O)(c2ccc(F)cc2)C(C(=O)c2ccc(F)cc2)C1 (stereo not given) | inactive |
| c1cc[c]([Hg][c]2ccccc2)cc1 | 15.4 µM (active) |

| Structure (SMILES) | Potency |
| --- | --- |
| CC(C)CP(=S)(S)CC(C)C | inactive |
| N#Cc1c(Cl)cccc1Cl | inactive |
| c1coc(-c2nc3ccccc3[nH]2)c1 | inactive |
| CSc1ccc(C(=O)C(C)(C)N2CCOCC2)cc1 | inactive |
| O=c1oc2ccccc2c(O)c1C1CCCc2ccccc21 (stereo not given) | inactive |
| COC(C)(C)C | inactive |
| Cc1nc(N)nc(N)n1 | inactive |
| N#CCCC#N | inactive |
| CN/C(=N\[N+](=O)[O-])NCC1CCOC1 (stereo not given) | inactive |
| CN(C)CCc1ccc(O)cc1 | inactive |
| CCN(CC)c1nc(C)cc(OP(=S)(OC)OC)n1 | inactive |
| CNC(=O)Oc1ccccc1C1OCCO1 | inactive |
| NC1=NC(=O)C(c2ccccc2)O1 (stereo not given) | inactive |
| CNCC(=O)c1ccc(O)c(O)c1 | inactive |
| CCC/C(=N\OCC)C1=C(O)CC(CC(C)SCC)CC1=O (stereo not given) | inactive |
| c1cc2c(c(N3CCNCC3)c1)OCCO2 | inactive |
| CCOP(=S)(Oc1cnc(C(C)(C)C)nc1)OC(C)C (stereo not given) | inactive |
| COc1ccc2c(c1OC)CN1CCc3cc4c(cc3C1C2)OCO4 (stereo not given) | inactive |
| CCOC(=O)/C=C(C)/C=C/C[C@@H](C)CCCC(C)C | inactive |
| COC(=O)COc1ccc(Cl)cc1Cl | inactive |
